The target in one experiment is T1, NKX2-6 (Homo sapiens, UniProt A6NCS4 118-204, R150C).
T1 sequence: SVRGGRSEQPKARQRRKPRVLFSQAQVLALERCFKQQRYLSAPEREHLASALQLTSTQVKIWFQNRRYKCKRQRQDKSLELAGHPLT
Description: PBM; 200 nM protein, PBS. To be noted: dsDNA, one strand shown.
As for GGGGGACC, the binding signal is 8.9 upbm affinity estimate (log intensity, higher = more binding, comparable within an allelic series). For the sequence AAAGTGGT, the binding signal is 11.7 upbm affinity estimate (log intensity, higher = more binding, comparable within an allelic series).

Turning to AAGTGGGG, the binding signal is 11.7 upbm affinity estimate (log intensity, higher = more binding, comparable within an allelic series). On the same count and under the same terms, for AGCCCCCG the value was 9.1 upbm affinity estimate (log intensity, higher = more binding, comparable within an allelic series).

ACCCTGCC: the binding signal is 9.52 upbm affinity estimate (log intensity, higher = more binding, comparable within an allelic series).

AAGTACAT: the binding signal was 11.6 upbm affinity estimate (log intensity, higher = more binding, comparable within an allelic series). On the same count and under the same terms, to GCCCACGA belongs 9.49 upbm affinity estimate (log intensity, higher = more binding, comparable within an allelic series); to AAGTGGCA, 11.6 upbm affinity estimate (log intensity, higher = more binding, comparable within an allelic series); to AAAGTGCA, 11.2 upbm affinity estimate (log intensity, higher = more binding, comparable within an allelic series). The same measure, in the same setting: for ACAAGTGC the value was 11.5 upbm affinity estimate (log intensity, higher = more binding, comparable within an allelic series); for GACCCGAC, 9.44 upbm affinity estimate (log intensity, higher = more binding, comparable within an allelic series); for AAGTGCAC, 11.6 upbm affinity estimate (log intensity, higher = more binding, comparable within an allelic series). As to CACAGGCC, the binding signal is 9.58 upbm affinity estimate (log intensity, higher = more binding, comparable within an allelic series).

Regarding TACACTCA, the binding signal was 11.1 upbm affinity estimate (log intensity, higher = more binding, comparable within an allelic series). On the same count and under the same terms, for GGGGGCGA the value was 9.39 upbm affinity estimate (log intensity, higher = more binding, comparable within an allelic series).

On to CCGTGCCG, for which the binding signal is 9.27 upbm affinity estimate (log intensity, higher = more binding, comparable within an allelic series). In the case of CACTTACA, the binding signal is 11.6 upbm affinity estimate (log intensity, higher = more binding, comparable within an allelic series). Still for that read-out and setting: to GCCGACCA belongs 9.61 upbm affinity estimate (log intensity, higher = more binding, comparable within an allelic series); to GATAAGTA, 11.6 upbm affinity estimate (log intensity, higher = more binding, comparable within an allelic series); to ACCTGGTG, 9.61 upbm affinity estimate (log intensity, higher = more binding, comparable within an allelic series). Same read-out and setting: to AAGGCCCA belongs 9.71 upbm affinity estimate (log intensity, higher = more binding, comparable within an allelic series); to ATCACTTA, 11.6 upbm affinity estimate (log intensity, higher = more binding, comparable within an allelic series). CCGTGGGA: the binding signal is 9.37 upbm affinity estimate (log intensity, higher = more binding, comparable within an allelic series). Still for that read-out and setting: to AAGTGCTC belongs 11.6 upbm affinity estimate (log intensity, higher = more binding, comparable within an allelic series). For AAGTGGTG, the binding signal was 11.6 upbm affinity estimate (log intensity, higher = more binding, comparable within an allelic series).

In the case of CGCGGGCC, the binding signal was 9.38 upbm affinity estimate (log intensity, higher = more binding, comparable within an allelic series).

In the next experiment the target is HOXC9 (Homo sapiens, UniProt P31274 178-260). Kind of experiment: PBM; 200 nM protein, PBS. To be noted: dsDNA, one strand shown.
HOXC9, sequence (P31274 178-260): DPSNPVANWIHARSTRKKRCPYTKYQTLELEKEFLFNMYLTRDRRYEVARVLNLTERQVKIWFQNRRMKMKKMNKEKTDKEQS
For the sequence TATCTCAA, the binding signal was 11 upbm affinity estimate (log intensity, higher = more binding, comparable within an allelic series). On the same count and under the same terms, for CATGGTAA the value was 10.9 upbm affinity estimate (log intensity, higher = more binding, comparable within an allelic series); for ATTGCGCA, 10.8 upbm affinity estimate (log intensity, higher = more binding, comparable within an allelic series). Same read-out and setting: to GTCGATAA belongs 10.9 upbm affinity estimate (log intensity, higher = more binding, comparable within an allelic series); to ATTAGAGG, 10.9 upbm affinity estimate (log intensity, higher = more binding, comparable within an allelic series); to GAACATTC, 10.5 upbm affinity estimate (log intensity, higher = more binding, comparable within an allelic series). Take ACCCTTAT: the binding signal was 10.8 upbm affinity estimate (log intensity, higher = more binding, comparable within an allelic series).

Take CGTAACGC: the binding signal was 10.6 upbm affinity estimate (log intensity, higher = more binding, comparable within an allelic series). Turning to ATGAGAAT, the binding signal was 10.8 upbm affinity estimate (log intensity, higher = more binding, comparable within an allelic series). Still for that read-out and setting: to GCTCTTAA belongs 11 upbm affinity estimate (log intensity, higher = more binding, comparable within an allelic series); to ATTGCACA, 10.8 upbm affinity estimate (log intensity, higher = more binding, comparable within an allelic series).

The record behind these values is PMC11006913.
